High-throughput results: PubChem, Broad Institute
Statin myotox sup – suppression of simvastatin myotoxicity; C2C12 myotubes + simvastatin, ATP luminescence, 48 h; scaled: DMSO 0, geranylgeraniol control 100; rescue of ATP level, % at 7.49 µM; actives 0.78% (n = 330,000);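 active = mean ATP rescue above about 67%, or every replicate alone reaching that limit, limit read from the data, passing the limit was not always enough; inconclusive = no clear call, values can overlap the other calls; inactive = mean under the limit and some replicate under it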;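 note: myotubes were challenged with 10 µM simvastatin during compound exposure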
Wnt bcat act – Wnt/beta-catenin pathway activation. Wnt/beta-catenin reporter cell assay, activator, plate reader. activation, % at 9.35 µM. actives 1.2% (n = 300,000); in the data active = activation above about 30%, passing the limit was not always enough; inconclusive = no clear call, values can overlap the other calls
MITF TRPM1 HTS – MITF TRPM1 promoter activation in melanoma cells; actives 0.75% (n = 300,000); SK-MEL-5 TRPM1-promoter luciferase, 24 h; % of positive control, neutral wells = 0; activation, % at 12.5 µM;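 active = mean activation of at least 80% with every replicate also reaching 80%; inconclusive = mean reaches 80% but some replicate falls short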
esBAF inh – inhibitors of esBAF chromatin remodeling in mouse ES cells; AID 602393; reporter increase, % at 12.5 µM; actives 2% (n = 350,000); Bmi1-luciferase knock-in reporter, 24 h; 100% = twice the neutral-well signal; in the data active = activation above about 40%; inconclusive = no clear call, values can overlap the other calls;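 note: a rise in the Bmi1 reporter signal indicates esBAF inhibition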
esBAF Ring1 qPCR – confirmation of esBAF inhibitors: Ring1 de-repression in mouse ESCs | fold change at 33 µM | shares compounds with esBAF inh | mouse ESC E14, Ring1 mRNA RT-qPCR fold change | 550 tested, under 10 active;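 active = Ring1 gene expression raised more than 2-fold over untreated cells in both replicates at either tested dose; inconclusive = only one replicate above 2-fold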;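 note: Ring1 transcript normalised to actin housekeeping signal by TaqMan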
esBAF Fgf4 qPCR – confirmation of esBAF inhibitors: Fgf4 repression in mouse ESCs. shares compounds with esBAF inh. mouse ESC E14, Fgf4 mRNA qPCR fold change; stronger effect = lower value. Fgf4 expression fold change at 33 µM. actives 4% (n = 550);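 active = Fgf4 expression under 0.8 fold of control in both repeat measurements at one or both tested doses; inconclusive = under 0.8 fold in just a single repeat measurement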;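 note: Fgf4 transcript normalised to actin in duplex TaqMan qPCR; cells exposed to compound for 24 h before lysis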
Bmi1 derepress – confirmation of esBAF inhibitors: Bmi1 de-repression in mouse ESCs | shares compounds with esBAF inh | mouse ESE14 ES cells, Bmi1 mRNA qPCR fold; stronger effect = higher value | fold change at 33 µM | 550 tested, under 10 active | AID 743180;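 active = Bmi1 expression fold change above 6 at either tested concentration, seen in replicate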;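 note: higher fold means more Bmi1 de-repression and stronger esBAF inhibition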
A549 tox SP – cytotoxicity in A549 cells. shares compounds with esBAF inh. plate reader. cell viability change % (negative = cytotoxic), % at 25 µM, hits read low. 550 tested, under 10 active. AID 743188; call rule not given here
HepG2 tox SP – kills or reduces viability of HepG2 cells; HepG2 cytotoxicity, plate reader; stronger effect = lower value; shares compounds with esBAF inh; actives 4% (n = 550); AID 743189; activity change, negative = inhibition, % at 25 µM; in the data active = activity change below about -50%
HEK293 cytotox SP – cytotoxicity in HEK293 cells. shares compounds with esBAF inh. plate reader. activity change, negative = inhibition, % at 25 µM, hits read low. actives 3% (n = 550). AID 743190; in the data active = activity change below about -38%, passing the limit was not always enough
Each line names hits and unclear results; the compound was inactive in the other large screens (follow-up assays come after a bar, where shown). Compounds with a hit are over-represented: about 3% of the library has one in this group of screens.

Cc1ccccc1NC(=O)CNC(=O)c1ccc(C(F)(F)F)cc1	none (no result: Statin myotox sup, esBAF inh)
Cc1ccc(C)c(N2CCN(C(=O)CCc3nc(-c4ccccc4C(F)(F)F)no3)CC2)c1	Wnt bcat act 34, esBAF inh 73 | esBAF Ring1 qPCR inactive | esBAF Fgf4 qPCR inactive | Bmi1 derepress inactive | A549 tox SP inactive | HepG2 tox SP inactive | HEK293 cytotox SP inactive
Cc1cccc(C)c1OCc1cc(C(=O)N2CCC(C3CCCCC3)C2)no1 (centres undefined)	esBAF inh 56 | esBAF Ring1 qPCR inactive | esBAF Fgf4 qPCR inactive | Bmi1 derepress inactive | A549 tox SP inactive | HepG2 tox SP inactive | HEK293 cytotox SP inactive
C=CCN(C(=O)CC(NC(C)=O)c1ccccc1)c1nc(-c2ccc(S(C)(=O)=O)cc2)cs1 (centres undefined)	esBAF inh 78 | esBAF Ring1 qPCR inactive | esBAF Fgf4 qPCR inactive | Bmi1 derepress inactive | A549 tox SP inactive | HepG2 tox SP inactive | HEK293 cytotox SP inactive
O=C(C1CCCCC1)N1C[C@@H]2[C@H](c3ccccc31)[C@H](CO)N2C(=O)Cc1ccccn1	none (no result: Wnt bcat act, MITF TRPM1 HTS)
COc1cc(NC(=O)C2Cc3ccccc3CN2S(C)(=O)=O)cc(OC)c1 (centres undefined)	none
Cc1cc(C)c2c(N)c(C(=O)Nc3ccccc3Br)sc2n1	esBAF inh 61 | esBAF Ring1 qPCR inactive | esBAF Fgf4 qPCR inactive | Bmi1 derepress inactive | A549 tox SP inactive | HepG2 tox SP inactive | HEK293 cytotox SP inactive
Cc1ccc(SCCN2CCC(C)CCC2=O)cc1 (centres undefined)	MITF TRPM1 HTS inconclusive, esBAF inh 83 | esBAF Ring1 qPCR inactive | esBAF Fgf4 qPCR inconclusive | Bmi1 derepress inactive | A549 tox SP inactive | HepG2 tox SP inactive | HEK293 cytotox SP inactive
Cc1csc(Nc2nc(N)c(C(=O)Nc3ccccc3)o2)n1	MITF TRPM1 HTS 93, esBAF inh 52 | esBAF Ring1 qPCR inactive | esBAF Fgf4 qPCR inactive | Bmi1 derepress inactive | A549 tox SP inactive | HepG2 tox SP inactive | HEK293 cytotox SP inactive
COc1ccc(C#Cc2ccc3c(c2)[C@H]2[C@H](CCN2C(=O)Nc2ccc(C(F)(F)F)cc2)[C@@H](CO)N3C)cc1	none (no result: Wnt bcat act, MITF TRPM1 HTS)
COc1ccc(-c2cn(-c3ccc(C)c(C)c3)c(=S)[nH]2)cc1OC	none
C[C@@H]1CN([C@@H](C)CO)C(=O)c2cc(NC(=O)C3CCCCC3)ccc2O[C@H]1CN(C)C(=O)Nc1ccccc1	none (no result: Wnt bcat act, MITF TRPM1 HTS)
Cc1cc2nc(N3CCN(C(=O)c4cccs4)CC3)sc2cc1C	MITF TRPM1 HTS 118, esBAF inh 62 | esBAF Ring1 qPCR inactive | esBAF Fgf4 qPCR inconclusive | Bmi1 derepress inactive | A549 tox SP inactive | HepG2 tox SP inactive | HEK293 cytotox SP inactive
CN1c2ccc(-c3cccc(F)c3)cc2[C@@H]2[C@@H](CCN2S(=O)(=O)c2cccc(F)c2)[C@@H]1CO	none (no result: Wnt bcat act, MITF TRPM1 HTS)
COCC(=O)Nc1ccc2c(c1)[C@H]1C[C@@H](CC(=O)NCc3ccncc3)O[C@@H](CO)[C@H]1O2	none (no result: Wnt bcat act, MITF TRPM1 HTS)
O=c1c2ccccc2oc2cc(-c3ccc4cc[nH]c4c3)ccc12	Wnt bcat act 38, MITF TRPM1 HTS 129, esBAF inh 71 | esBAF Ring1 qPCR inactive | esBAF Fgf4 qPCR inactive | Bmi1 derepress inactive | A549 tox SP inactive | HepG2 tox SP inactive | HEK293 cytotox SP inactive
CC(C)c1ccc(CNc2ncc(Br)cn2)cc1	MITF TRPM1 HTS 96, esBAF inh 73 | esBAF Ring1 qPCR inactive | esBAF Fgf4 qPCR inactive | Bmi1 derepress inactive | A549 tox SP inactive | HepG2 tox SP -63 | HEK293 cytotox SP inactive
COc1ccc(-c2noc(CCCC(=O)N3CCN(c4cc(C)ccc4C)CC3)n2)cc1	esBAF inh 62 | esBAF Ring1 qPCR inactive | esBAF Fgf4 qPCR inactive | Bmi1 derepress inactive | A549 tox SP inactive | HepG2 tox SP inactive | HEK293 cytotox SP inactive
N/C(=N/OC(=O)c1cccc([N+](=O)[O-])c1)c1cccc([N+](=O)[O-])c1	none (no result: Statin myotox sup, esBAF inh)
